The panel holds about 83,000 compounds, 20% with a hit somewhere; the sample as a whole holds those more often.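 How to read the values: 0–100, growth inhibition (40 = 60% inhibited); 0, no net growth; -100 to 0, cell death (-40 = 40% of starting cells died; -100 = all dead).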 A number with no mark means an inactive call. Calls of active or inactive are those of the source. Rule for the calls: active = growth percent below 10; inactive = the rest.
What was measured:
Test in all cases: NCI-60 one-dose screen, 48 h (100 = growth as untreated, 0 = no growth, -100 = all killed)
[1] = test system: SK-MEL-2 melanoma; details: 10 µM unless noted
[2] = test system: EKVX NSCLC; details: 10 µM unless noted
[3] = test system: SN12C renal; details: 10 µM unless noted
[4] = test system: UO-31 renal; details: 10 µM unless noted
[5] = test system: TK-10 renal; details: 10 µM unless noted
[6] = test system: ACHN renal; details: 10 µM unless noted
[7] = test system: CAKI-1 renal; details: 10 µM
[8] = test system: A498 renal; details: 10 µM unless noted
[9] = test system: CCRF-CEM leukemia; details: 10 µM unless noted
[10] = test system: MOLT-4 leukemia; details: 10 µM unless noted
[11] = test system: SR leukemia; details: 10 µM unless noted
[12] = test system: RPMI-8226 leukemia; details: 10 µM unless noted
[13] = test system: OVCAR-8 ovarian; details: 10 µM unless noted
[14] = test system: OVCAR-5 ovarian; details: 10 µM unless noted
[15] = test system: OVCAR-4 ovarian; details: 10 µM unless noted
[16] = test system: SK-OV-3 ovarian; details: 10 µM unless noted
[17] = test system: IGROV1 ovarian; details: 10 µM unless noted
[18] = test system: OVCAR-3 ovarian; details: 10 µM unless noted
[19] = test system: HS 578T breast; details: 10 µM unless noted
[20] = test system: NCI/ADR-RES ovarian; details: 10 µM unless noted

Row | Structure (SMILES) | growth [1] | growth [2] [%] | growth [3] [%] | growth [4] | growth [5] [%] | growth [6] | growth [7] | growth [8] | growth [9] | growth [10] | growth [11] | growth [12] | growth [13] [%] | growth [14] | growth [15] | growth [16] [%] | growth [17] | growth [18] | growth [19] | growth [20]
1 | N#Cc1c(NC(=O)c2ccccc2C(F)(F)F)sc2c1CCC(=O)C2 | 12.2% | 12.4 | 14.5 | -25.2% (active) | 35.1 | -32.8% (active) | -11.1% (active) | 81.8% | 13% | 11.2% | 20.8% | -2.1% (active) | 16.3 | 8.8% (active) | 2.89% (active) | 91.1 | 15.2% | 4.15% (active) | 30.4% | 4.69% (active)
2 | O=C(COc1ccc(/C=C2\SC(=O)NC2=O)cc1)Nc1ccc(C(=O)/C=C/c2cc3ccccc3nc2Cl)cc1 | 91% | 73.1 | 87.5 | 57.6% | 89.8 | 85.1% | 59.2% | 80.7% | 35.4% | 42.8% | 31.3% | -25.8% (active) | 76.4 | 110% | 42.2% | 108 | 71.4% | 85.5% | 78.8% | 92.6%
3 | Cc1ccc(NC(=O)c2ccc(CN3CCN(C)CC3)c(I)c2)cc1Oc1ccc(-c2[nH]nc3ncnc(N)c23)cc1 | 86.4% | 100 | 90 | 75.8% | 114 | 76.9% | 89.9% | 103% | 3.41% (active) | 11.3% | 4.76% (active) | -3.29% (active) | 91.8 | 95.8% | 96.1% | 109 | 88% | 102% | 66.2% | 44.5%
4 | NS(=O)(=O)c1ccc(Nc2nc(N/N=C/c3ccc(C(F)(F)F)cc3)nc(Nc3ccccc3)n2)cc1 | 28.7% | 53.7 | 42.9 | 60.3% | 64.3 | 39.6% | 33.7% | 39.6% | 12% | 9.74% (active) | 7.13% (active) | -5.16% (active) | 33 | 67.5% | 40.9% | 55.5 | 31.2% | 11.7% | 8.82% (active) | 87.4%
5 | COc1ccccc1N1CCN(C2=NN=C(c3cccc(Cl)c3)c3ccccc3C2)CC1 | 0.738% (active) | 40.9 | 21.2 | 24% | 27.8 | 28.5% | 29.7% | -16.6% (active) | 10.1% | 17.6% | -15.3% (active) | 9.68% (active) | 13 | 40.4% | 38.6% | 13.7 | 21.4% | -31.2% (active) | 18.9% | 10.7%
6 | O=C(NCCCNc1cc(-c2cn(-c3ccccc3)nc2-c2cccc(O)c2)ccn1)Nc1cc(C(F)(F)F)cc(C(F)(F)F)c1 | 88.1% | 73.3 | 79.4 | 51.4% | 93.4 | 92.6% | 74.1% | 71.4% | 63.1% | 43.3% | 53.9% | 43.9% | 75.7 | 88.8% | 66.9% | 89.3 | 64% | 86.5% | 57.3% | 69.7%
7 | CCCCOc1ccc(S(=O)(=O)N2CCN(c3nccc(N4CCOCC4)n3)CC2)cc1 | 33.5% | 46.3 | 28.7 | 24.8% | 44.3 | 15.1% | 13.8% | -1.44% (active) | 49.8% | 24.2% | 46.3% | 6.35% (active) | 49.5 | 56.2% | 49.4% | 12.8 | 9.51% (active) | 105% | 69.4% | 31.2%
8 | COc1cc2cc(Oc3ccc(NC(=O)Nc4cc(C(F)(F)F)cc(C(F)(F)F)c4)cc3)c(C)nc2cc1OCCN(C)C | 113% | 106 | 100 | 89.5% | 109 | 107% | 93.4% | 113% | 110% | 107% | 121% | 113% | 113 | 109% | 104% | 113 | 104% | 120% | 101% | 109%
9 | Oc1ccc(CSc2nnc(-c3ccc(Cl)cc3)o2)c2cccnc12 | 54.9% | 34 | 37.4 | 2.83% (active) | 39.1 | 11.4% | 20.2% | 75.5% | 13.3% | 15.3% | 34.3% | 18.6% | 18.9 | 73.1% | 19.8% | 20.3 | 16.4% | 30.8% | 1.27% (active) | 9.8% (active)
10 | N/C(=N\c1nc2c(Cl)cccc2s1)C(Cl)(Cl)Cl | 105% | 52.6 | 91.9 | 61% | 83.5 | 19.6% | 43.9% | 29.9% | 97.3% | 92.1% | 94.2% | 53.3% | 87.6 | 95.5% | 76% | 91.3 | 89.1% | 57.9% | 80.2% | 89%
11 | NC(=O)c1c(NC(=O)c2cccc(C(F)(F)F)c2F)sc2c1CCC(=O)C2 | 102% | 40.8 | 27.2 | -7.62% (active) | 29.8 | 6.7% (active) | -8.99% (active) | 70.9% | 11.7% | 13.5% | 18.7% | -5.06% (active) | 18.3 | 15.6% | 6.91% (active) | 77.2 | 23.7% | 11.6% | 33.9% | 11%
12 | O=C(Nc1cc(F)cc2cccnc12)c1cnc(N2CCOCC2)cn1 | 96% | 63.6 | 83.5 | 46.1% | 61.6 | 34.8% | 64.9% | 86.6% | 28.6% | 29.7% | 38.5% | 70.5% | 79.4 | 65.6% | 17.9% | 95.2 | 25.5% | 9.55% (active) | 98.3% | 78.2%
13 | N=c1c2cc(-c3ccccc3)oc2ncn1/N=C/c1ccccc1 | 97.2% | 86.5 | 86.1 | 85.6% | 80.3 | 75.1% | 67.5% | 77.8% | 64% | 65.3% | 16.4% | 99.1% | 96.9 | 83.5% | 93.2% | 96.5 | 63% | 59.2% | 91.3% | 60.3%
14 | COc1cc(/C=C2\SC(=O)NC2=O)ccc1OCC(=O)Nc1ccc(C(=O)/C=C/c2cc3ccccc3nc2Cl)cc1 | 103% | 77 | 93.5 | 66.1% | 104 | 93.8% | 80.3% | 111% | 57.2% | 51.4% | 27.7% | -1.87% (active) | 84 | 109% | 52.9% | 104 | 92.6% | 104% | 99.1% | 97.9%
15 | N/C(=N\c1nc2ccc([N+](=O)[O-])cc2s1)C(Cl)(Cl)Cl | 120% | 52 | 79.7 | 43.8% | 78.3 | 9.8% (active) | 31.4% | 32.6% | 77.4% | 77% | 57.7% | 38.9% | 73.5 | 84.1% | 67.9% | 82.6 | 65.1% | 47.4% | 79.9% | 73.4%
